# Molecular target: T1, Tyrosine-protein kinase ZAP-70 (Homo sapiens) (UniProt P43403)
# T1 sequence (whole entry): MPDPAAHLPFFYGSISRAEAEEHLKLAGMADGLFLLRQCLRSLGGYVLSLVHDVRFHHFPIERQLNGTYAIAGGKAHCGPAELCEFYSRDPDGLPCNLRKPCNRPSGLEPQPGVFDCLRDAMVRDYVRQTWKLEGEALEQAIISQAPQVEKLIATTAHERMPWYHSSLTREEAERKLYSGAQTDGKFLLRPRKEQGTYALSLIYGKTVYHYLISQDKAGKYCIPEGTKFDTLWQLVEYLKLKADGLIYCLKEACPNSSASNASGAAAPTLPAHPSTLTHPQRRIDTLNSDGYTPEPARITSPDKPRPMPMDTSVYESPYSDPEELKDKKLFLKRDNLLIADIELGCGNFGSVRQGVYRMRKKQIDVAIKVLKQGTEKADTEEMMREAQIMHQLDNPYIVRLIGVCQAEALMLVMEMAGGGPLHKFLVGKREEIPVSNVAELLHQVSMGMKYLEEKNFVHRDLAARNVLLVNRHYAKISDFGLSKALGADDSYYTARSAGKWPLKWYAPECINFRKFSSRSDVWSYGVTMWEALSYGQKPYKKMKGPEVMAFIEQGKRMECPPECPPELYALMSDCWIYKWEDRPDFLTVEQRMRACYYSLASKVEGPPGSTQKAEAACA
# Details: at 10 µM
row,Structure (SMILES),residual activity
1,CO[C@@H]1[C@H](N(C)C(=O)c2ccccc2)C[C@H]2O[C@]1(C)n1c3ccccc3c3c4c(c5c6ccccc6n2c5c31)C(=O)NC4,60%
2,Nc1ccc2ncnc(NCCc3ccc(Oc4ccccc4)cc3)c2c1,108%
3,Cc1nc2cc3nc(-c4cccs4)cnc3cc2n1C,115%
4,O=[N+]([O-])c1ccc(-c2nc(-c3ccc(F)cc3)c(-c3ccncc3)[nH]2)cc1,122%
5,O=C1NC(=O)C(c2cn(CCCn3ccnc3)c3ccccc23)=C1Nc1ccccc1,118%
6,CNc1cc2c(Nc3cccc(Br)c3)ncnc2cn1,108%
7,COc1cc2ncnc(Nc3ccc(NC(=O)c4ccccc4)cc3)c2cc1OC,104%
8,COc1cccc(-c2cc(=O)c3ccccc3o2)c1N,120%
9,Nc1ncnc2c1c(-c1ccc(Oc3ccccc3)cc1)cn2C1CCCC1,99%
10,Cc1cc2ncc(-c3ccccc3)nc2cc1C,98%
11,O=C1Cc2c([nH]c3ccc([N+](=O)[O-])cc23)-c2ccccc2N1,105%
12,N#C/C(=C(\N)Sc1ccc(N)cc1)c1ccccc1C(F)(F)F,101%
13,O=C(Nc1cccc(Nc2nccc(Nc3cccc(C(F)(F)F)c3)n2)c1)C1CC1,116%
14,CN(C)CCCn1cc(C2=C(c3c[nH]c4ccccc34)C(=O)NC2=O)c2ccccc21,118%
15,Cn1c2ccccc2c2c3c(c4c5ccccc5n(CCC#N)c4c21)CNC3=O,111%
16,O=c1c2ccccc2[nH]c(=S)n1CCN1CCC(=C(c2ccc(F)cc2)c2ccc(F)cc2)CC1,94%
17,Oc1ccc(Nc2nc(-c3ccc(Cl)cc3)cs2)cc1,130%

# Source: ChEMBL document CHEMBL2218924, “A broad activity screen in support of a chemogenomic map for kinase signalling research and drug discovery” (Biochem J, 2013)
